# From ChEMBL document CHEMBL2218924, “A broad activity screen in support of a chemogenomic map for kinase signalling research and drug discovery” (Biochem J, 2013)
# Biological target: Serine/threonine-protein kinase N2 (Homo sapiens) (UniProt Q16513)
# Details: at 1 µM
# Sequence of Serine/threonine-protein kinase N2 (Homo sapiens) (Q16513 whole entry, looked up): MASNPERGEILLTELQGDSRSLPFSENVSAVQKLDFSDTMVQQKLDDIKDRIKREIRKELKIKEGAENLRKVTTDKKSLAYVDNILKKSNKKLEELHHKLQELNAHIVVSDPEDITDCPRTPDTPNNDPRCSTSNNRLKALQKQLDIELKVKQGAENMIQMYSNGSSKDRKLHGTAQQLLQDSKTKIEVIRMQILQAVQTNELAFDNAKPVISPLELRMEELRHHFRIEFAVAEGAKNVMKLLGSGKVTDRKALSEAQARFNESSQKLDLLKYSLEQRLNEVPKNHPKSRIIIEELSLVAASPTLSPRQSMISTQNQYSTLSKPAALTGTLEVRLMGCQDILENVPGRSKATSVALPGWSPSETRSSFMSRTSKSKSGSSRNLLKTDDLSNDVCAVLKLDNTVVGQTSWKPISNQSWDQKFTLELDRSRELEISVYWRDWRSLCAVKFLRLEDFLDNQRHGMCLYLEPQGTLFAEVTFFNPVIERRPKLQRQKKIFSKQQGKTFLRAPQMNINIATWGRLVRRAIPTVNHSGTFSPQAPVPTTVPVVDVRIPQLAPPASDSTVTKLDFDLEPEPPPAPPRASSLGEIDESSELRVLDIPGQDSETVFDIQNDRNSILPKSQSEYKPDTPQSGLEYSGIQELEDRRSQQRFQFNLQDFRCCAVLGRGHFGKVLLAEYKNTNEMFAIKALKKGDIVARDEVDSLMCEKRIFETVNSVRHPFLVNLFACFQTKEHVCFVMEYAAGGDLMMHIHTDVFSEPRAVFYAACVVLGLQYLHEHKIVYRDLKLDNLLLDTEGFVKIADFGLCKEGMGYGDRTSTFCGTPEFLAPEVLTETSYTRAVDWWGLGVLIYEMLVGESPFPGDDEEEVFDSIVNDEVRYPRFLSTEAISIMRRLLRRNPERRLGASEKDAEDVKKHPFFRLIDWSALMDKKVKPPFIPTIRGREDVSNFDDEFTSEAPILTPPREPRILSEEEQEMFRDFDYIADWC
row,Structure (SMILES),residual activity [%]
1,CCCC(=O)Oc1ccc2[nH]c(C(=O)c3cc4ccccc4[nH]3)cc2c1,86
2,COc1cc2nccc(Oc3ccc(NC(=S)NC(=O)c4ccccc4C)cc3)c2cc1OC,90
3,O=S(=O)(c1cccc2cnccc12)N1CCCNCC1,56
4,O=C1NC(=O)C(c2c[nH]c3ccccc23)=C1c1c[nH]c2ccccc12,81
5,Nc1ncnc2c1c(-c1ccc(Oc3ccccc3)cc1)cn2C1CCCC1,87
6,Nc1ncnc2c1cnn2-c1ccccc1,85
7,O=C1C(Cl)=C(N2C(=O)CCC2=O)C(=O)c2ccccc21,86
8,CCCCc1c(-c2ccc(O)cc2)[nH]c2nccnc12,87
9,O=C1NC(=O)c2c1c1c3ccccc3[nH]c1n1cncc21,69
10,CC(C)c1nn(-c2c(Cl)cccc2Cl)c2nc(Cc3ccc(OCCO)cc3)[nH]c(=O)c12,89
11,O=C1NC(=O)C(c2cn(CCCn3ccnc3)c3ccccc23)=C1Nc1ccccc1,26
12,COc1ccc2c(c1)c(C1=C(c3c[nH]c4ccccc34)C(=O)NC1=O)cn2CCCN(C)C,68
13,O=c1cc(N2CCOCC2)oc2c1ccc1ccccc12,101
14,O=c1cc(N2CCNCC2)oc2c(-c3ccccc3)cccc12,105
15,Nc1ncnc2[nH]nc(Nc3ccc(F)cc3)c12,107
16,NC(=O)Nc1sc(-c2ccc(F)cc2)cc1C(N)=O,82
17,Cn1sc(=O)n(Cc2ccccc2)c1=O,91
18,O=C1Nc2ccc(Cl)cc2/C1=C/c1cc(Cl)c(O)c(Cl)c1,99
19,O=C1Cc2c([nH]c3ccc(Br)cc23)-c2ccccc2N1,60
20,COc1cc2nccc(Oc3ccc(NC(=O)Nc4cc(C)on4)c(Cl)c3)c2cc1OC,97
21,NC(=O)c1ccc(-c2nc(-c3ccc4c(c3)OCCO4)c(-c3ccccn3)[nH]2)cc1,120
22,O=S(=O)(NCCNC/C=C/c1ccc(Br)cc1)c1cccc2cnccc12,26

# Biological target: Serine/threonine-protein kinase N2 (Homo sapiens) (UniProt Q16513)
# Details: at 10 µM
row,Structure (SMILES),residual activity [%]
1,Nc1n[nH]c2nc3ccccc3nc12,74
2,CCCC(=O)Oc1ccc2[nH]c(C(=O)c3cc4ccccc4[nH]3)cc2c1,93
3,O=C(c1ccccc1)c1ccc(N2CCOCC2)cc1O,129
4,COc1cc2nccc(Oc3ccc(NC(=S)NC(=O)c4ccccc4C)cc3)c2cc1OC,88
5,O=S(=O)(c1cccc2cnccc12)N1CCCNCC1,10
6,O=C1NC(=O)C(c2c[nH]c3ccccc23)=C1c1c[nH]c2ccccc12,37
7,Nc1ncnc2c1c(-c1ccc(Oc3ccccc3)cc1)cn2C1CCCC1,100
8,COc1cc2ncnc(Nc3cccc(Cl)c3)c2cc1OC,76
9,Nc1ncnc2c1cnn2-c1ccccc1,79
10,O=C1C(Cl)=C(N2C(=O)CCC2=O)C(=O)c2ccccc21,79
11,Nc1nccc(-c2c(-c3ccc(F)cc3)ncn2C2CCNCC2)n1,82
12,CCCCc1c(-c2ccc(O)cc2)[nH]c2nccnc12,85
13,O=C1NC(=O)c2c1c1c3ccccc3[nH]c1n1cncc21,61
14,CSc1nc(-c2ccc(F)cc2)c(-c2ccnc(NC(C)c3ccccc3)c2)[nH]1 (stereo not given),94
15,CC(C)c1nn(-c2c(Cl)cccc2Cl)c2nc(Cc3ccc(OCCO)cc3)[nH]c(=O)c12,91
16,O=C1NC(=O)C(c2cn(CCCn3ccnc3)c3ccccc23)=C1Nc1ccccc1,11
17,COc1ccc2c(c1)c(C1=C(c3c[nH]c4ccccc34)C(=O)NC1=O)cn2CCCN(C)C,25
18,O=c1cc(N2CCOCC2)oc2c1ccc1ccccc12,98
19,O=c1cc(N2CCNCC2)oc2c(-c3ccccc3)cccc12,101
20,Nc1ncnc2[nH]nc(Nc3ccc(F)cc3)c12,80
21,NC(=O)Nc1sc(-c2ccc(F)cc2)cc1C(N)=O,27
22,O=C(O)/C=C/c1cc(Br)c(Br)c(Br)c1Br,38
23,Cn1sc(=O)n(Cc2ccccc2)c1=O,84
24,O=C1Nc2ccc(Cl)cc2/C1=C/c1cc(Cl)c(O)c(Cl)c1,94
25,O=C1Cc2c([nH]c3ccc(Br)cc23)-c2ccccc2N1,26
26,COc1cc2nccc(Oc3ccc(NC(=O)Nc4cc(C)on4)c(Cl)c3)c2cc1OC,108
27,NC(=O)c1ccc(-c2nc(-c3ccc4c(c3)OCCO4)c(-c3ccccn3)[nH]2)cc1,98
28,O=S(=O)(NCCNC/C=C/c1ccc(Br)cc1)c1cccc2cnccc12,4
